Bioassay records deposited in PubChem by several laboratories.
Rows were chosen to be rich in hits. Some 1.2% of all compounds tested hit in one or more screens of this group.
PKA-R2B activ – activates the human PKA-R2B holoenzyme complex | PKA-R2B holoenzyme dissociation, Cy5-IP20 fluorescence polarization; R2B truncated from residue 108, S112A mutant; 0% DMSO only, 100% 113 µM cGMP | activation, % at 11.4 µM | 340,000 compounds, 0.079% hits | AID 504700;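 active = activation above a cutoff set at the mean over all compounds plus 3 SD, cut at about 18% in these data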;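 also: higher means more holoenzyme dissociation and a rise in polarization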
Target sequence (P31323 whole entry, looked up, other chains not shown, the tested form may be a part): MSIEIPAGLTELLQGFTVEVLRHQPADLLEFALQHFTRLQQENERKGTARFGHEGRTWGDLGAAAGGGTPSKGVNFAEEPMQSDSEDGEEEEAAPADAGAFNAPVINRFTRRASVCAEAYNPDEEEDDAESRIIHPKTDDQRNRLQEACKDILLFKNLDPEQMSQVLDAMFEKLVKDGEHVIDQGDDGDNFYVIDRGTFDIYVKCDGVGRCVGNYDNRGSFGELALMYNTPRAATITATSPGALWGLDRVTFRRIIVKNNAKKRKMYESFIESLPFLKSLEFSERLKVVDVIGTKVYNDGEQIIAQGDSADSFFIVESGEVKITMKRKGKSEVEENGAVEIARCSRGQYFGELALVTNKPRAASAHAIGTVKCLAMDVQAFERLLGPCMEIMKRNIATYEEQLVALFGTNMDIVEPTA
Rev-erbA mod – modulators of human Rev-erb alpha DNA binding. P20393. Rev-erbα–FITC-DNA binding, fluorescence polarization, 90 min. activity, % at 10 µM. 370,000 compounds, 0.79% hits. AID 1259318;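 active = activity above about 14%, limit read from the data; passing the limit was not always enough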;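 also: 0% = DMSO wells with 35 nM protein and 100% = DMSO wells with 750 nM protein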
PG9 binder – binds the HIV-1 gp120 antibody PG9 | inhibition, % at 6.7 µM | 360,000 compounds, 0.43% hits | AID 624416 | TR-FRET gp120-PG9 antibody binding; in the data active = inhibition above about 8.5%
PKA-R1A act – activates the PKA-R1A holoenzyme complex | AID 504707 | PKA-R1A dissociation, Cy5-IP20 fluorescence polarization; scaled: DMSO 0%, 113 µM cGMP 100% | activation, % at 11.4 µM | 340,000 compounds, 0.083% hits;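 active = percent activation above the mean of all tested compounds plus 3 SD, cut at about 19% in these data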;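 also: higher means more PKAc released from R1A so a rise in polarization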
Rev-erbA confirm – confirmation of modulators of human Rev-erb alpha DNA binding | AID 1259319 | 3,000 compounds, 61% hits | activation, % at 25 µM | shares compounds with Rev-erbA mod | Rev-erb alpha FITC-DNA binding, fluorescence polarization, 90 min;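 active = activation at or above a set limit, or at least 3 SD above the negative control mean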;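 also: 0% = 35 nM protein with DMSO and 100% = 750 nM protein high control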
RORg counter – counter-screen for Rev-erb alpha modulators: RORgamma DNA binding. shares compounds with Rev-erbA mod. purified RORgamma protein-FITC-DNA binding, fluorescence polarization. IC50, µM. 910 compounds, 8% hits. AID 1259320;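 active = Compounds whose fitted half-maximal concentration for disrupting protein-DNA binding is below 10 micromolar; the record names Rev-erb in its text, so the target is in doubt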
An asterisk follows results filed as active; i = inactive; . = no result shown.

SMILES	PKA-R2B activ	Rev-erbA mod	PG9 binder	PKA-R1A act	Rev-erbA confirm	others
COc1cc(-c2cc(-c3ccc(N)cc3)[nH]c(=O)c2C#N)cc(OC)c1OC	-3.5	25.0*	-0.8	-0.1	15.1
COc1ccc2c(c1)cc(C(=O)N[C@@H](Cc1ccccc1)C(=O)N[C@@H](C)C(=O)O)n2C	1.7	28.4*	-1.4	-9.0	-6.3
Cc1nonc1NC(=O)CSc1nc(C23CC4CC(CC(C4)C2)C3)nc2ccccc12	4.9	29.5*	0.4	-4.0	21.8*
Cc1cc(=O)oc2cc(OCC3CC(c4ccccc4)=NO3)ccc12 (stereo not given)	-0.6	-0.7	.	7.2	.
CS(=O)(=O)c1ccc2nc(NC(=O)c3ccccc3)sc2c1	2.0	0.4	0.3	-4.7	.
CCOc1cccc2sc(NC(=O)c3ccc(Br)s3)nc12	-0.1	29.6*	-0.2	0.2	33.4*	RORg counter=>40
CCN(CC)CCCNc1ccc2ncn3c4ccc(O)cc4c(=O)c1c23	-8.8	91.5*	-19.4	1.8	50.4*
CC(C)n1cc(/C=C/c2cc[n+](C)cc2)c2ccccc21	-3.9	209.2*	-8.0	-14.8	202.9*	RORg counter=>40
COc1ccc(CNC(=O)Cn2nc(-c3ccc4c(c3)OCCO4)ccc2=O)cc1	-1.2	-2.5	-2.3	-6.5	.
COc1ccc(CCn2c(O)c(C=Nc3cccc(F)c3)c(=O)[nH]c2=O)cc1OC	.	38.5*	2.6	.	1.0
CC1(Cc2ccc(OC(F)(F)F)cc2)C(=O)Nc2ccc(OC(F)(F)F)cc21 (stereo not given)	.	8.9	-0.1	.	.
N#Cc1ccc(Oc2ccc(-c3cnc4ccccc4n3)cc2)cc1C#N	-4.5	50.9*	-0.3	-6.7	30.1*
COc1ccc(-c2noc(C3CCCN(C(=O)Nc4cccc(C)c4)C3)n2)cc1 (stereo not given)	.	-6.8	.	.	.
O=C(c1cc(F)ccc1F)N(Cc1ccccn1)CC1CCCO1 (stereo not given)	.	-5.0	.	.	.
CN(C)C1C(=O)C(C(=O)NCN2CCCC2)=C(O)C2(O)C(=O)C3=C(O)c4c(O)cccc4C(C)(O)C3CC12 (stereo not given)	.	-8.0	.	.	.
Cc1cc(O)c2c(C)c(CC(=O)N3CCN(C(=O)C4COc5ccccc5O4)CC3)c(=O)oc2c1 (stereo not given)	11.0	2.7	6.2	7.0	.
CCc1cc2c(=O)c(-c3cnn(-c4ccccc4)c3)c(C)oc2cc1OCC(=O)Nc1ccc(F)c(F)c1	-12.2	30.9*	-1.1	-14.9	12.7
COc1ccc(CC(=O)N2N=C(c3ccncc3)CC2(O)C(F)(F)F)cc1 (stereo not given)	-4.9	1.8	-1.0	0.6	.
O=C(CSc1nnc(-c2ccccc2F)n1-c1ccccc1)c1ccc2ccccc2c1	.	-1.7	.	.	.
COc1ccc(CN2C(=O)c3cccc4cccc(c34)C2=O)cc1	-7.2	23.3*	-0.2	-18.4	15.3*
CCCC[C@H](C(=O)N(CC)c1ccccc1)[C@@H](O)c1ccc(C(C)=O)cc1	.	6.5	.	.	.
CN(C)C(=O)COC(=O)c1ccccc1Sc1ccccc1C#N	-0.9	1.6	-0.5	-16.8	.
O=c1[nH]c(-c2ccccc2F)nc2c1sc(=S)n2Cc1ccccc1	3.4	23.6*	-3.0	7.3	2.4
CC(=O)c1sc2c(c1OC(=O)c1ccc(Cl)cc1)c(=O)n(-c1ccccc1)c(=S)n2-c1ccccc1	-8.1	44.7*	-0.6	-6.7	10.0
O=C(CSc1nnc(-c2ccc(Cl)cc2)n1-c1ccccc1)Nc1ccc(Oc2ccccc2)cc1	.	21.9*	.	.	9.9
SMILES	PKA-R2B activ	Rev-erbA mod	PG9 binder	PKA-R1A act	Rev-erbA confirm	others
COc1ccccc1C(=O)COC(=O)Cn1[nH]c(=O)c2ccccc2c1=O	-4.5	21.9*	-0.2	-6.2	9.1
Cc1oc2cc3oc(=O)c4c(c3cc2c1C)CCC4	-1.0	49.3*	0.1	-12.1	44.0*	RORg counter=>40
N#C/C(=C1/SC[C@@H](c2ccc(Cl)cc2Cl)S1)n1ccnc1	.	1.0	.	.	.
COc1ccccc1C1c2c(ncn(-c3ccccc3)c2=N)Oc2ccc3ccccc3c21 (stereo not given)	.	-4.3	.	.	.
Fc1ccc(-[n+]2nc(Nc3ccccc3)sc2-c2ccc(OCc3ccccc3)cc2)cc1	-8.9	156.2*	-0.7	-11.2	11.0
N#C/C(=C/C1=C(N2CCOCC2)C(=C/c2ccccc2)/CC1)C(=O)Nc1ccccc1F	-7.8	19.0*	-1.6	4.1	18.0*
Cc1ccc(NC(=O)c2c(C)noc2-c2snnc2C)cc1	7.0	8.5	-1.1	-6.8	.
N#Cc1c(-c2ccco2)cc(C2CC2)nc1SCC(=O)c1ccccc1	-4.3	-1.0	-1.9	-8.4	.
CCOc1cc(/C=C2\NC(=O)NC2=O)cc([N+](=O)[O-])c1O	-6.5	19.3*	-33.7	2.8	-2.2
CC1NC(=O)c2cc3ccccc3cc2-n2c1nc1cc(Cl)ccc1c2=O (stereo not given)	3.1	16.1*	-1.4	-11.9	-0.5
C[C@]12C=CC(=O)C=C1CCC1C2C(=O)C[C@@]2(C)C1CC[C@]2(O)C(=O)CO (stereo not given in full)	.	-2.2	.	.	.
C=CCn1c(COc2ccccc2)nnc1SCC(=O)c1ccc(-c2ccccc2)cc1	.	-0.9	.	.	.
O=S1(=O)c2c(cccc2N2CCC[C@H]2CO)O[C@H]2CCN1C2	.	-3.9	.	.	.
CN(CCC#N)c1ccc(/C=C(\C#N)c2ccccn2)cc1	-4.0	71.4*	-2.1	-10.9	74.7*	RORg counter=>40
O=C(Nc1cccc(F)c1)O[C@@H]1CC[C@@]23CCCN2C(=O)CCC[C@H]3C1	.	-4.2	.	.	.
COc1ccc(-n2c(SCC(=O)Nc3ccc(Oc4ccccc4)cc3)nnc2-c2ccccc2)cc1	.	1.2	.	.	.
CN(C)c1ccc(N=Nc2ccccc2C(=O)OCC(=O)N2CCCCCC2)cc1	-0.6	26.8*	-1.9	-0.1	34.8*	RORg counter=>40
CC1(C)Cc2c(sc3nc(-c4cc5ccccc5o4)n(N)c(=O)c23)CO1	8.0	47.8*	0.3	-4.0	25.6*
Cc1nc2ccc(N=NC3=C(O)CC(C)(C)CC3=O)cc2s1	-1.6	-1.4	-4.9	-7.9	.
O=C(OCCN1C(=O)c2cccc3c(N4CCOCC4)ccc(c23)C1=O)c1ccc(Cl)cc1	-1.8	78.8*	-0.9	-2.5	118.8*	RORg counter=>40
COc1cccc(CNC(=O)COC(=O)c2cc(Br)c(Br)s2)c1	-1.4	21.4*	1.1	5.0	18.1*
CCCCCCCC(=O)CC[C@@H]1[C@@H](C/C=C\CCCC(=O)O)[C@@H](O)C[C@H]1O	.	2.5	.	.	.
Cc1ccc(OCC(=O)N2CCN(c3nnc(-c4ccc(C)cc4)c4ccccc34)CC2)cc1	-8.8	-3.5	1.4	-11.0	.
CN1CCC(N[C@@H](Cc2ccccc2)C(=O)NCC(c2ccccc2)c2ccccc2)(C(=O)NC2CCCCC2)CC1	.	-3.2	.	.	.
CCOC(=O)/C(=C\C=C1/Sc2cc(OCC)c(OCC)cc2N1CC)C(C)=O	-7.3	111.8*	-13.5	-20.1	42.4*	RORg counter=>40
